Screening data: PubChem, several laboratories
Measles CPE = compounds protecting cells from measles virus cytopathic effect, primary screen, measles RdRp inhibitor project, single point, MLSMR library, absorbance; Measles virus-infected cells, CPE protection; protection (pct of control), % at 4 µM; actives 1.5% (n = 140,000); in the data active = protection mostly above about 24%, no sharp cut-off; inactive = mostly below about 26%
SDO1 yeast rescue = growth rescue of sdo1-depleted yeast, primary screen, S. cerevisiae, bone marrow failure model. S. cerevisiae sdo1-depleted JHY4D growth rescue, OD600 30 h; stronger effect = higher value; pdr5 snq2 efflux-pump mutant strain. z-score at 10 µM. actives 0.21% (n = 140,000). AID 817, 2007;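 active = z-score above 3 at both the 24 hr and the 30 hr optical density reads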;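 also: z-score against mean and SD of all compound wells on the same plate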
Phagocytosis inh = inhibitors of macrophage phagocytosis, primary screen, imaging, J774A.1 cells, IgG beads; inhibition, % at 5 µM; actives 0.07% (n = 110,000); J774A.1 macrophage IgG-bead phagocytosis;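 active = inhibition above the mean of the plate negative controls plus 5 SD, cut at about 13% in these data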;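 also: phagocytic index as fraction of beads internalized from green versus red external bead signal; plate controls were DMSO negative control for no effect and cytochalasin-D positive control for full effect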
The depositor's hits bear a star. The list is not random: actives were taken first. Their share in the collection is about 1.8%.

What do the screens show for `O=C(CCCn1c(=O)[nH]c2cc(Cl)ccc2c1=O)NCCCN1CCCC1`?
Measles CPE: 12.7; SDO1 yeast rescue: 1.38; Phagocytosis inh: -0.5

What do the screens show for `Cc1cc[n+](CC(=O)Nc2cc(C(F)(F)F)ccc2Cl)cc1`?
Measles CPE: 21.1; SDO1 yeast rescue: 0.6

Results for COc1ccc(Cl)cc1N(CC(=O)NC(C)(C)C)S(=O)(=O)c1ccc(C)c([N+](=O)[O-])c1 ?
Measles CPE: 11.2; SDO1 yeast rescue: -0.2; Phagocytosis inh: -10.5

What do the screens show for `CCCn1c(SCC(=O)Nc2sc(C)c(C)c2C(=O)OCC)nc2c1c(=O)n(C)c(=O)n2C`?
Measles CPE: 31.4*; SDO1 yeast rescue: 0.02; Phagocytosis inh: 1.4

How did CCOC(=O)C1=C(C)NC(=O)NC1c1ccc(OC(=O)c2ccco2)cc1 (configuration not stated) do in these assays?
Measles CPE: 8.4; SDO1 yeast rescue: -0.61

What do the screens show for `CNc1nc(-c2ccccc2)nc(-c2ccccc2)c1C#N`?
Measles CPE: 61.1*; SDO1 yeast rescue: -1.42; Phagocytosis inh: -0.3

Results for Cc1cccc(C)c1NC(=O)COc1ccc2c(C)c(Cc3ccccc3)c(=O)oc2c1 ?
Measles CPE: 4.9; SDO1 yeast rescue: -0.46; Phagocytosis inh: -7.2

What do the screens show for `CCCCn1c(SCc2nc3ccccc3s2)nc2cc(S(N)(=O)=O)ccc21`?
Measles CPE: 39.8*; SDO1 yeast rescue: 0.74; Phagocytosis inh: -0.6

What do the screens show for `CN(CC(=O)NCCc1ccc(Cl)cc1)S(=O)(=O)c1ccc2c(c1)c(=O)n(C)c(=O)n2C`?
Measles CPE: 11.2; SDO1 yeast rescue: -0.72; Phagocytosis inh: -0.7

How did Nc1c([N+](=O)[O-])cnnc1-c1ccccc1 do in these assays?
Measles CPE: 10.7; SDO1 yeast rescue: 0.13; Phagocytosis inh: -4.7

Results for CC(C)OCCCn1c(SCC(=O)N2CCc3ccccc32)nc2ccccc2c1=O ?
Measles CPE: 11.6; SDO1 yeast rescue: -1.06; Phagocytosis inh: 1.2

What do the screens show for `CC(C)Sc1oc(-c2ccco2)nc1S(=O)(=O)c1ccccc1`?
Measles CPE: 30.1*; SDO1 yeast rescue: -1.11

What do the screens show for `CCOc1ccccc1C(=O)N(C)Cc1cc2ccccc2[nH]c1=O`?
Measles CPE: 3.2; SDO1 yeast rescue: 0.88; Phagocytosis inh: 0.1

What do the screens show for `Cc1cc(SCC(=O)N(C)CC(=O)Nc2ccc(F)cc2)nc2ccccc12`?
SDO1 yeast rescue: -0.29; Phagocytosis inh: -14.4

How did CCCn1c(SCC(=O)N2CCN(c3ccccc3)CC2)nc2ccccc2c1=O do in these assays?
Measles CPE: 3.0; SDO1 yeast rescue: -1.45

Results for Cc1cc(C)c(C#N)c(SCC(=O)c2ccc(Cl)cc2Cl)n1 ?
Measles CPE: 3.7; SDO1 yeast rescue: -0.89

What do the screens show for `COc1ccc(Nc2nc(N3CCCC3)c3ccccc3n2)cc1`?
Measles CPE: 63.0*; SDO1 yeast rescue: -0.49; Phagocytosis inh: 0.7

How did CCn1c(C)[n+](CCOCC[n+]2c(C)n(CC)c3cc(Cl)c(Cl)cc32)c2cc(Cl)c(Cl)cc21 do in these assays?
Measles CPE: 14.0; SDO1 yeast rescue: 0.21; Phagocytosis inh: -1.1

How did CCCn1nnnc1-c1cccc(Cl)c1 do in these assays?
Measles CPE: 60.7*; SDO1 yeast rescue: 0.74

How did COc1ccc(Br)cc1/C=N/NC(=O)C(c1ccncc1)N1CCOCC1 (configuration not stated) do in these assays?
Measles CPE: 17.2; SDO1 yeast rescue: 0.68

What do the screens show for `Cc1c(NC(=O)c2noc(C(C)C)c2[N+](=O)[O-])c(=O)n(-c2ccccc2)n1C`?
Measles CPE: 29.2*; SDO1 yeast rescue: 0.55; Phagocytosis inh: -1.2

What do the screens show for `O=c1c2ccccc2nnn1Cc1ccccn1`?
Measles CPE: 63.0*; SDO1 yeast rescue: 1.59; Phagocytosis inh: -1.6

What do the screens show for `CC(C)NC(=S)Nc1ccc(S(=O)(=O)Nc2ncccn2)cc1`?
Measles CPE: 18.8; SDO1 yeast rescue: -0.34; Phagocytosis inh: -3.6

How did COCCN1Cc2cccc(C(=O)NCc3cccnc3)c2C1=O do in these assays?
Measles CPE: 5.7; SDO1 yeast rescue: 1.21; Phagocytosis inh: -0.6

What do the screens show for `O=C(Nc1cccc(CCc2ccccn2)c1)c1cc(F)c(F)cc1Cl`?
Measles CPE: 12.1; SDO1 yeast rescue: -0.87; Phagocytosis inh: -3.4

What do the screens show for `CC(=O)Nc1ccc(C(=O)NCCc2ccccc2)cc1`?
Measles CPE: 20.0; SDO1 yeast rescue: 0.63; Phagocytosis inh: -8.2

What do the screens show for `O=C(Nc1cnc2ccccn2c1=O)c1ccc(Cl)cc1`?
Measles CPE: 2.5; SDO1 yeast rescue: 0.19

Results for COc1ccc(/C=N/NC(N)=S)cc1OC(=O)c1cccc2ccccc12 ?
Measles CPE: 1.6; SDO1 yeast rescue: -1.3

Results for CCC(=O)NC(=S)Nc1ccc(NC(=O)c2ccco2)c(OC)c1 ?
Measles CPE: 12.3; SDO1 yeast rescue: 0.48; Phagocytosis inh: -4.0

Results for NC(=O)CC1(CC(=O)O)CCCCC1 ?
Measles CPE: 68.0*; SDO1 yeast rescue: 0.92; Phagocytosis inh: 1.6

How did CCCOC(=O)C1=C(C)NC2=C(C(=O)C(C(=O)OC)C(C)C2)C1c1ccc(N(CC)CC)cc1 (configuration not stated) do in these assays?
Measles CPE: 2.7; SDO1 yeast rescue: 0.32

Results for CC(=O)N1CCN(CC(=O)Nc2ccc3c(c2)CCC3)CC1 ?
Measles CPE: 8.2; SDO1 yeast rescue: 0.23; Phagocytosis inh: -1.9

Results for COC(=O)c1cc2c(-c3ccccc3)cc3ccccn3c-2c1C(=O)OC ?
Measles CPE: 78.5*; SDO1 yeast rescue: -1.68; Phagocytosis inh: -0.4

What do the screens show for `Cc1nnc(SCC(=O)NC2CCCc3ccccc32)n1-c1ccccc1` (configuration not stated)?
Measles CPE: 4.5; SDO1 yeast rescue: 0.58; Phagocytosis inh: -4.0

Results for O=C(Nc1nccs1)c1cc(-c2ccccc2)nc2ccccc12 ?
Measles CPE: 39.9*; SDO1 yeast rescue: -1.25; Phagocytosis inh: -4.9

What do the screens show for `O=C(Nc1ccc2oc(-c3ccccc3)nc2c1)c1cccnc1`?
Measles CPE: 58.8*; SDO1 yeast rescue: -0.3; Phagocytosis inh: 3.0

How did O=C(CNC(=S)N(Cc1ccccc1)Cc1cccnc1)NC1CCCC1 do in these assays?
Measles CPE: 28.2*; SDO1 yeast rescue: 2.03; Phagocytosis inh: -3.5

How did COc1ccc2[nH]c(=O)c(CN(CCCN3CCOCC3)C(=O)NCc3ccccc3)cc2c1 do in these assays?
Measles CPE: 6.1; SDO1 yeast rescue: 2.2; Phagocytosis inh: -3.1

What do the screens show for `O=C(CCN1CCc2ccccc2C(c2ccccc2)C1)c1ccc2c(c1)OCCO2` (configuration not stated)?
Measles CPE: 40.9*; SDO1 yeast rescue: 0.41; Phagocytosis inh: 0.1

What do the screens show for `CCOc1ccc(NC(=O)C2CCCN(S(=O)(=O)c3c(C)nn(C)c3C)C2)cc1` (configuration not stated)?
Measles CPE: 1.6; SDO1 yeast rescue: 0.47; Phagocytosis inh: 0.3

What do the screens show for `Cc1c(NC(=O)C2CCN(S(=O)(=O)c3ccc(Cl)cc3)CC2)c(=O)n(-c2ccccc2)n1C`?
Measles CPE: 62.3*; SDO1 yeast rescue: -0.12

Results for CCOC(=O)C1=C(c2ccccc2)NC(SCC)=C(C#N)C1c1cccnc1 (configuration not stated) ?
Measles CPE: 6.5; SDO1 yeast rescue: 0.84; Phagocytosis inh: -0.5

Results for COc1ccc(-c2nc(-c3ccccc3)nc(Cl)c2C#N)cc1 ?
Measles CPE: 13.1; SDO1 yeast rescue: -0.56

How did CCOc1ccc(N2CC(C(=O)Nc3ncccc3C)CC2=O)cc1 (configuration not stated) do in these assays?
Measles CPE: 5.0; SDO1 yeast rescue: -0.45; Phagocytosis inh: -0.5
